Inconclusive results are not listed. Entries that show only a call come without a potency. Active and inactive are the calls of the source. Calls follow the shape of the dose curve; as a rule, active = well fitted cell-killing curve with a large enough effect; inconclusive = small, poorly fitted or top-dose-only effect; inactive = flat fitted curve, though single readings scatter.
assay: Cell Viability - LYMP2-025 (AID 976); details: LYMP2-025 lymphoblastoid cell viability; series mostly up to 92.2 µM
Description: NIH Chemical Genomics Center [NCGC]
NIH Molecular Libraries Screening Centers Network [MLSCN]
National Institutes of Environmental Health Sciences [NIEHS]
National Toxicology Program [NTP]
We have developed a 1536-well cell-based assay for quantitative high throughput screening (qHTS) against a number of cell lines to determine in vitro cytotoxicity of small molecules. This particular assay uses a human lymphoblastoid cell line (LYMP2-025) purchased from Coriell Institute for Medical Research.
NCGC Assay Protocol Summary:
The CellTiter-Glo luminescent cell viability assay (Promega) is a homogeneous method to measure the number of viable cells in culture. The end point readout of this assay is based on quantitation of intracellular ATP, an indicator of metabolic activity, using the luciferase reaction. Luciferase catalyzes the oxidation of beetle Luciferin to oxyluciferin and light in the presence of ATP. The luminescent signal is proportional to amount of ATP present.
Using the CellTiter-Glo luminescent cell viability assay, the amount of cellular ATP was measured in the lymphoblastoid cell line with complete culture medium following compound treatment for 24 hours. The assay was performed in opaque white Kalypsys 1536-well plates. In the screen, tetraoctylammonium bromide was used as positive control. Library compounds were measured for their ability to cause acute toxicity in the cell line, as reflected by a decrease in intracellular ATP levels, in a concentration-dependent manner. […] AC50 values were determined from concentration-response data modeled with the standard Hill equation.
qHTS protocol for CellTiter Glo lymphoblastoid cellular assay
[Step] [Parameter] [Value] [Description]
1. Reagent; 5 uL; 2500 lymphoblastoid cells/well
2. Time; 5 hr; 37 C incubation
4. Controls; 23 nL; Tetraoctylammonium bromide 6.4pM to 92 uM
5. Time; 24 hr; 37 C incubation
6. Reagent; 5 uL; CellTiter Glo reagent
7. Time; 30 min; Room Temperature
8. Detection; Luminescence; Viewlux plate reader
Keywords: cell viability, cytotoxicity, lymphoblastoid cell line, luminescence, NTPHTS, NTPHTS_NCGC, NIEHS, DSSTox, MLSMR, MLSCN, NIH Roadmap, qHTS, NCGC
Potency is read from the fitted curve at half-maximal effect.

Structure (SMILES)	Potency
CC(C)NCC(O)COc1cccc2ccccc12 (configuration not stated)	inactive
S=c1[nH]c2ccccc2s1	inactive
Nc1ccc([N+](=O)[O-])cc1O	inactive
O=C(O)/C=C\C(=O)O	inactive
CC1(C)S[C@@H]2[C@H](NC(=O)[C@H](N)c3ccccc3)C(=O)N2[C@H]1C(=O)O	inactive
COc1cc(/C=C/C(=O)CC(=O)/C=C/c2ccc(O)c(OC)c2)ccc1O	50.1 µM (active)
Nc1ccc(O)c(C(=O)O)c1	inactive
COc1cc(CNC(=O)CCCC/C=C/C(C)C)ccc1O	inactive
Nc1ccc(O)c([N+](=O)[O-])c1	inactive
CN(C)c1ccc(C(=C2C=CC(=[N+](C)C)C=C2)c2ccccc2)cc1	0.501 µM (active)
CN(C)CCC(c1ccc(Cl)cc1)c1ccccn1 (configuration not stated)	inactive
CCCCCCCCCCCCCCCCCC(=O)O	inactive
CN1CCC[C@H]1c1cccnc1	inactive
CCCOC(=O)c1ccc(O)cc1	inactive
O=C1CN(/N=C/c2ccc([N+](=O)[O-])o2)C(=O)N1	inactive
C#C[C@]1(O)CC[C@H]2[C@@H]3CCc4cc(O)ccc4[C@H]3CC[C@@]21C	inactive
O=c1cc(-c2ccccc2)oc2ccccc12	inactive
Oc1ccccc1O	inactive
c1ccc2sc(SSc3nc4ccccc4s3)nc2c1	inactive
Nc1nc2ccc([N+](=O)[O-])cc2s1	inactive
CN(C)c1ccc(N=NS(=O)(=O)O)cc1	inactive
NCCO	inactive

Source: PubChem BioAssay (NCATS)
